The campaign covered roughly 330,000 compounds. About 520 (0.16%) were called active. Shown is part of a subset that was picked to be rich in actives. Values without a mark were called inactive.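 Rule for the calls: active = inhibition of at least 50% in every replicate; inconclusive = best replicate reaches 50% inhibition but some replicates fall short; inactive = the rest.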
Each compound was assayed against Histone acetyltransferase RTT109 (Candida albicans (strain SC5314 / ATCC MYA-2876)) (UniProt Q5AAJ8) (assay: inhibitors of C. albicans Rtt109/Vps75 HAT, primary screen, biochemical, ThioGlo CoA-SH fluorescence, plate reader (AID 540336)). Conditions: purified Rtt109/Vps75, ThioGlo CoA-SH fluorescence, 4 h; at 34.9 µM; stronger effect = higher value.
Histone acetyltransferase RTT109 (Candida albicans (strain SC5314 / ATCC MYA-2876)), sequence (Q5AAJ8 whole entry, looked up): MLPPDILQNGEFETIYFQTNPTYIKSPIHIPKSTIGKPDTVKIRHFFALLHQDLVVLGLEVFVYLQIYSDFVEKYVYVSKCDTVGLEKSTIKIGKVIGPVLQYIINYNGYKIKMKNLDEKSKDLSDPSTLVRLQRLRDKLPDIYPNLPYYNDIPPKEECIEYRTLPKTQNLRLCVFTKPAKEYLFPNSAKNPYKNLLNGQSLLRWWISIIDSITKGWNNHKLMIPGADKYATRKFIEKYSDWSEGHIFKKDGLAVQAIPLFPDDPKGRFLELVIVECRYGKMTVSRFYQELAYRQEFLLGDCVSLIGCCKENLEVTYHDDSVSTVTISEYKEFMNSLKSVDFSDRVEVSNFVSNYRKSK

Going from `COc1cccc(/C=N/Nc2ccc(S(=O)(=O)Nc3ccccc3C(=O)O)cc2[N+](=O)[O-])c1O` to `O=[N+]([O-])c1ccc(NS(=O)(=O)c2ccccc2)c(Cl)c1`, the inhibition falls from 31.2% to -7.39%.

Compared with `COc1ccc(/C=C/C(=O)OCC(=O)N2CCN(S(=O)(=O)c3ccc(C)cc3C)CC2)cc1OC`, `Cc1cccc(N2CCN(c3ccc(NC(=O)/C=C\C(=O)O)cc3)CC2)c1` is higher in inhibition: -12.4% for the first, 3.01% for the second.

Compared with `Cc1ccc2c(O)c(Cc3ccccc3)c(=O)[nH]c2n1`, `Cn1cc(C2OC(=O)c3ccccc32)c2ccccc21` (configuration not stated) is lower in inhibition: 3.15% for the first, 0.802% for the second.

Compared with `CCOC(=O)c1ccccc1NC(=O)CSc1nc2c(sc(=S)n2CC)c(=O)[nH]1`, `CCCCc1nnc(NC(=O)CSc2nc(C)cc(=O)[nH]2)s1` is lower in inhibition: 12.6% for the first, -0.892% for the second.

Going from `COc1ccc(CNCCCn2cnc3c(OCc4ccccc4)ncnc32)cc1` to `O=C(O)/C=C\C(=O)Nc1ccc(OCc2ccccc2)cc1`, the inhibition rises from -0.493% to 3.12%.

Compared with `O=C(Nc1ccccc1Cl)O/N=C(/c1ccccc1)c1ccccn1`, `COc1ccccc1C(=O)c1ccccc1C(=O)c1ccccc1` is higher in inhibition: -0.825% for the first, -0.662% for the second.

Going from `CC1(C)CC(CCC(=O)Nc2ccccc2Cl)C(=O)O1` (configuration not stated) to `NC(=O)C1(Nc2ccccc2Cl)CCCC1`, the inhibition rises from -18.6% to -1.87%.

Compared with `Cc1cc2c(cc1C)NC1(C[C@H]3CCC(=O)N4CC[C@@H](C1)[C@@H]34)C(=NC(C)(C)CC(C)(C)C)N2` (some centres not stated), `CC(=O)OC1CCC2C3CCC4=C(CC(F)C(=O)C4)C3CCC12C` (configuration not stated) is lower in inhibition: -1.37% for the first, -7.91% for the second.

Compared with `COc1ccc2c(c1)C(=O)CC(c1ccccc1)O2` (configuration not stated), `COc1cccc(C=CC(=O)C=CC=Cc2ccccc2)c1` is lower in inhibition: -1.45% for the first, -4.82% for the second.

First: CCOC(=O)Cc1csc(NC(=O)CSc2ccc(Br)cc2)n1
Second: CCCCC(=O)NC(c1ccc(OC)c(OC)c1)c1ccc2cccnc2c1O (configuration not stated)
The inhibition of the first is higher: 2.14% for the first, -3.23% for the second.

Going from `Cc1ccc(S(=O)(=O)N2CCC(C(=O)N3CCCCCCC3)CC2)cc1` to `O=C(NCCCN1CCCCCC1)C1CC(=O)N(C2CCCC2)C1` (configuration not stated), the inhibition rises from 1.29% to 32.5%.

First: CC(=O)OC1CCC2(C)C(=CCC3C4CC(=O)N(O)C(=O)C4(C)CCC32)C1 (configuration not stated)
Second: O=C1c2ccccc2C(=O)C1C(=O)C1CC1
The inhibition of the first is higher: 1.39% for the first, 0.0105% for the second.

First: CC(C)C[C@H]1CN([C@@H](CC(C)C)CN2CCC[C@@H]2CN2C(=O)C(=O)NC[C@@H]2Cc2ccccc2)C(=O)C(=O)N1CCc1ccccc1
Second: O=C1C=C(NS(=O)(=O)c2ccccc2)C(=O)c2ccccc21
The inhibition of the first is higher: 3.1% for the first, -1.13% for the second.

Going from `OCCN1CCN(CCO)C1=S` to `CC(C)(C)S(=O)(=O)N1Cc2cc(CO)cc(CCO)c2[C@H]1CCO`, the inhibition falls from -2.55% to -3.04%.

Going from `O=[N+]([O-])c1cc2ccccc2nc1-c1ccccc1` to `O=C(Nc1ccccc1Cl)c1ccccc1S(=O)(=O)c1ccccc1[N+](=O)[O-]`, the inhibition rises from 2.85% to 22.9%.

Going from `CCCN(C(=O)COC(=O)CNS(=O)(=O)c1ccc(NC(C)=O)cc1)C1CCS(=O)(=O)C1` (configuration not stated) to `CC(=O)Nc1ccc(NC(=O)COc2ccccc2C(=O)Nc2cccc(Cl)c2Cl)cc1`, the inhibition falls from 2.12% to -5.99%.

First: Cc1cccc(C2c3c(n(C)c(=O)n(C)c3=O)N=C3c4ccccc4C(=O)C32)c1 (configuration not stated)
Second: CC(=O)Oc1ccc(N(C(C)=O)S(=O)(=O)c2ccc3ccccc3c2)cc1Br
The inhibition of the first is higher: 29.8% for the first, 2.06% for the second.

Compared with `O=C(Nc1ccccc1)Oc1cccc2cccnc12`, `COC(=O)c1c(C)oc2ccc(N(C(=O)Oc3ccccc3)S(=O)(=O)c3ccccc3)cc12` is lower in inhibition: 1.03% for the first, 0.88% for the second.

Going from `CC(C)(C)C(=O)Nc1cccc(-c2ccc[nH]2)n1` to `O=C1NCC(Nc2ccccc2)C(=O)N1` (configuration not stated), the inhibition falls from -1.5% to -4.85%.

First: COc1ccc(CN2CC(C(=O)NCCN3CCN(c4ccccc4F)CC3)CC2=O)cc1 (configuration not stated)
Second: O=C(O)c1ccc(NN=CC2=C(N3CCOCC3)/C(=C/c3ccccc3)CC2)cc1
The inhibition of the first is higher: -11.1% for the first, -15.5% for the second.

Compared with `CC(C)c1cc(CN2CCOCC2)cc(C(C)C)c1O`, `CCCCNC1(C#N)CCN(Cc2ccccc2)CC1` is higher in inhibition: -6.21% for the first, 0.637% for the second.

Going from `O=C(Nc1c(Br)cc2c(c1Br)Cc1cc([N+](=O)[O-])ccc1-2)C(Cl)Cl` to `CC(C=Cc1ccccc1)=NNS(=O)(=O)c1ccc([N+](=O)[O-])cc1`, the inhibition rises from -4.04% to -0.601%.

Work on `CCOC(=O)CCC(NC(=O)c1ccc(CNc2nc3cc(C(F)(F)F)ccc3nc2C(=O)OCC)cc1)C(=O)OCC` (configuration not stated) yielded an inhibition of 9.24%.

In the case of `O=C(Nc1ccccc1Cl)/C(Cl)=C(\Cl)S(=O)c1ccccc1` (configuration not stated), the inhibition is reported as 136% (active).
With `CCOC(=O)Cc1csc(NC(=O)CSc2nc(C)cc(=O)[nH]2)n1` the inhibition was 66.2% (active).
In the case of `CSc1ccc(NC(=O)/C=C/C(=O)O)cc1`, the inhibition is reported as 63.6% (active).
For `CN(C)S(=O)(=O)Oc1ccccc1C(=O)Nc1ccccc1Cl`, the inhibition was 58.3% (active).
For `O=C(NCCCN1CCN(c2ccccc2F)CC1)C1CCC(=O)N1C1CCCCC1` (configuration not stated), the inhibition was 58.1% (active).
For `Oc1c(C(c2ccccn2)N2CCOCC2)ccc2cccnc12` (configuration not stated), the inhibition was 51.7% (active).
`CC(=O)N(c1ccc2oc(=O)sc2c1)S(=O)(=O)c1ccc(C)cc1` was tested, and the inhibition was 134% (active).
